Reference: PubChem BioAssay AID463173 (ICCB-Longwood Screening Facility, Harvard Medical School, 2010)
Screen size: about 52,000 compounds; about 1,700 (3.3%) were called active. Shown is part of a subset that was picked to be rich in actives. A number with no mark means an inactive call. Rule as the data show it: active = survival mostly below about 52% (no sharp cut-off); inactive = mostly above about 56%.

These compounds were tested on Wild type (assay: S. aureus survival, RN4220 and DeltatarO strains – OD600, teichoic acid synthesis inhibitors, primary screen (AID 463173)). Details: S. aureus RN4220 wild type/DeltatarO growth, OD600, 18 h, active compounds read low, screened at 18.75 µg/mL (by protocol).

Compound	survival
Fc1ccc(Nc2ncnc3c2nc2n3CCCCC2)c(F)c1	14% (active)
COc1ccc(OC)c(-c2cc(C(=O)NC(C)c3ccccc3)no2)c1 (stereo not given)	-12% (active)
CCOC(=O)CSc1nc2cc3c(cc2c(=O)n1CCCCCC(=O)NCc1ccc2c(c1)OCO2)OCO3	81%
CCOC(=O)CC(NC(=O)c1cc2c(=O)n3cccc(C)c3nc2s1)c1ccc(OCC(C)C)c(OC)c1 (stereo not given)	77%
O=C(NCc1ccccc1)c1ccc2c(c1)N(Cc1cccc(Cl)c1)C(=O)c1ccccc1S2(=O)=O	74%
COc1ccc2c(c1)CCc1c(C(=O)Nc3c(C)nn(Cc4ccc(Cl)cc4)c3C)noc1-2	64%
CC(C)COc1ccc(C(=O)Nc2cc3nn(-c4ccccc4)nc3cc2Cl)cc1	57%
COc1ccc(CCNc2nc3ccccc3c3nc(-c4cccc(C)c4)nn23)cc1OC	24%
CCCNC(=O)c1ccc2nc(CCc3ccccc3)oc2c1	73%
CCC(Sc1nc2ccccc2c2nc(CCc3c(C)n[nH]c3C)nn12)C(=O)Nc1ccccc1F (stereo not given)	91%
CCOC(=O)CSc1nc2ccccc2c(=O)n1CCc1ccc(OC)c(OC)c1	124%
Cc1nnc(N(Cc2ccco2)C(=O)c2cccc(C#N)c2)s1	108%
Cn1c(SCc2ccc(Br)cc2)nc2c([nH]c3ccccc32)c1=O	131%
O=C(/C=C/c1ccc(Cl)cc1)Nc1nc(-c2cccs2)ns1	75%
O=C(O)CSc1nc2ccccc2nc1N1CCCCC1	62%
CCOc1ccccc1NC(=O)CC(c1ccc(F)cc1)N1Cc2ccccc2C1=O (stereo not given)	80%
Oc1ccc(Nc2nc3ccccc3n3cnnc23)cc1	78%
O=C(NC1CCCCCC1)c1cc2c(Cl)nc3ccccc3c2s1	123%
COc1ccc(NC(=O)C(C)N2Cc3ccccc3C2=O)cc1OC (stereo not given)	75%
CCc1nc2ccccc2n1CCO	101%
O=c1cc2nc(-c3ccccc3)nc(SCc3cccc(Br)c3)n2[nH]1	73%
COc1cccc(N2CCN(c3ncnc4c3nc3n4CCCCC3)CC2)c1	-3% (active)

Compound	survival
CCOc1cc(CNCCSc2nnnn2C)cc(Cl)c1OCc1ccc(Cl)cc1	-2% (active)
COc1ccc(NC(=O)c2c(NC(=O)COc3ccccc3)sc3c2CCC(C(C)(C)C)C3)cc1 (stereo not given)	77%
CCn1c(COc2ccc(Cl)cc2Cl)nc2ccccc21	78%
CCn1c(SCC(=O)OC2CCCCC2)nnc1-c1ccc(OC)cc1	113%
CCCOc1ccc(C(=O)Nc2ccc3nn(-c4ccc(OC)c(Cl)c4)nc3c2)cc1	145%
COC(=O)c1sc2cccc(F)c2c1S(=O)(=O)Nc1cc(C)c(Cl)cc1OC	85%
CCOC(=O)c1cccc(NC(c2nnc(-c3ccccc3)o2)c2ccccc2F)c1 (stereo not given)	87%
O=C(NCCn1cc(SCc2cccc(F)c2)c2ccccc21)c1cccc(C(F)(F)F)c1	8% (active)
COc1cc2ccccc2cc1C(=O)Nc1ccc2oc(-c3cccc(Cl)c3Cl)nc2c1	71%
CC1CCN(C(=O)c2cc(-c3cccc(Cl)c3)on2)CC1	-15% (active)
CCOC(=O)c1ccccc1NC(=O)CCc1nc(-c2ccc(C)cc2)no1	27%
O=S(=O)(Cc1ccccc1)N1CCC(c2nc(-c3cccs3)no2)CC1	110%
Cc1cc(C)c(NC(=O)Cn2c(=O)n(Cc3ccc(C(=O)NCc4ccc5c(c4)OCO5)cc3)c(=O)c3ccccc32)c(C)c1	83%
C=Cc1ccc(Cn2c(C(=O)O)c(CNCCc3ccccc3)c3ccc(C)cc32)cc1	69%
CC1CCCc2sc3nc(SCC(=O)c4ccc(Br)cc4)nc(N)c3c21 (stereo not given)	66%
O=C1c2[nH]nc(-c3ccc(F)cc3)c2C(c2ccccc2F)N1c1ccccc1 (stereo not given)	4% (active)
CC1=C(C(=O)Nc2cccc(C(F)(F)F)c2)C2(CCCCC2)OC1=O	88%
CC1CCCCN1CCCNC(=O)Cn1ncc2c3ccccc3n(Cc3ccccc3F)c2c1=O (stereo not given)	90%
CN1CCc2c(sc3c2C(=O)NC(c2ccc(OC(=O)c4ccc(Cl)cc4)cc2)N3)C1 (stereo not given)	75%
Cn1c(=O)c2c(-c3ccc(Cl)cc3)ccnc2n(C)c1=O	68%
CCOC(=O)c1cnc2ccc(C(=O)OC)cc2c1Nc1ccccc1CC	-1% (active)
CC(C)(C)C1CCc2c(sc(NC(=O)c3ccccc3F)c2C(=O)NCc2ccco2)C1 (stereo not given)	70%

Compound	survival
Cc1cc(OCCn2c(CCNC(=O)C3CCCCC3)nc3ccccc32)ccc1Cl	67%
CCc1ccc(CNC(=O)C2COc3ccc(OC)cc3C2)cc1 (stereo not given)	93%
COc1ccc(C)c2sc(N3CCN(C(=O)c4ccco4)CC3)nc12	-1% (active)
CCOC(=O)c1c(Nc2ccccc2)nnc(-c2ccccc2)c1-c1ccccc1	5% (active)
Cc1cccc(-c2noc(-c3ccc(N4CCN(C)CC4)c([N+](=O)[O-])c3)n2)c1	-3% (active)
Cc1cc(N2CCN(c3cccc(C(F)(F)F)c3)CC2)n2nc(-c3ccccc3C)nc2n1	11% (active)
COc1cccc(-c2ccnc3c(-c4ccc(F)cc4)c(C)nn23)c1	99%
COc1ccc(CCNc2nc(-c3ccc(F)cc3)cc(C(F)(F)F)n2)cc1OC	142%
CC(C)(C)OC(=O)N1CCC(c2c(C(=O)NCc3ccccn3)cnn2-c2ccccc2Cl)CC1	-6% (active)
CCOc1ccc(CCNC(=O)CS(=O)(=O)Cc2nc(-c3cccc(Cl)c3)oc2C)cc1	82%
C=CCn1c2ccccc2c2ccccc21	80%
CCOC(=O)c1cnc2c(C)cc(C)cc2c1Nc1cccc(C(=O)O)c1	23% (active)
CCN(CC)c1cc(C)c2cc(NC(=O)/C=C/c3ccc(C)cc3)ccc2n1	68%
COc1ccc(-c2nnc(SCC(=O)NCCC(C)C)nc2-c2ccc(OC)c(OC)c2)cc1OC	71%
Cc1cc(C)c(NC(=O)C(=O)NCCc2csc(-c3ccc(F)cc3)n2)c(C)c1	76%
O=C(Nc1nnc(C(F)(F)F)s1)c1ccccc1	74%
CCc1cccc(NC(=O)c2nc(-c3ccncc3)no2)c1	101%
Cc1cc2nc(N(Cc3cccnc3)C(=O)c3ccc(Cl)s3)sc2cc1C	0% (active)
Cc1ccc(-c2cnc(NCc3ccc(C(F)(F)F)cc3)n2C)cc1	-13% (active)
CCC(=O)N1CCc2cc(S(=O)(=O)NC(C(=O)NCc3ccccc3Cl)C(C)C)ccc21 (stereo not given)	84%
C=CCN1C2=NCCCN2c2ccccc21	113%
